# HCV inhibitor: qHTS Assay for Inhibitors of Hepatitis C Virus (HCV); Huh7.5.1 HCVcc-Cre infection, luciferase reporter, 44 h; 3.4% of 340,000 active; Potency, µM (series often up to 41.8 µM), inactives show top-dose activity change, negative = inhibition, most hits filed as inhibitors; active = well fitted inhibition curve with a large enough effect; inconclusive = small, poorly fitted or top-dose-only effect, or another doubt; inactive = no such curve, though single readings can be large or run the other way; also: potency is read from the fitted curve at half-maximal effect
#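 Luciferase read-out (15 sec integration) after a 15 min room-temperature substrate step quantifies HCVcc-Cre infection. Cells, 1,000 per well, had compound added 4 h post-plating, then virus at ~0.5 moi, and were cultured 44 h.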
# HCMV antiviral: qHTS Assay for inhibitors of the human cytomegalovirus (HCMV) | HFF cells, HCMV-luciferase reporter, 72 h; stronger effect = lower value | 4.5% of 410,000 active | activity change, negative = inhibition, % at 57.5 µM | AID 1259415, 2018; in the data active = activity change below about -60%; inconclusive = no clear call, values can overlap the other calls; inactive = above about -39%
#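 Two compound doses tested in HFFs infected with HCMV-luciferase, MOI 1 PFU/cell, 72 h at 37C. Lysate luminescence read with OneGlo; data normalized against buffer-only and 10uM Salinomycin inhibitor controls.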
# Vaccinia Venus: qHTS for Stage-Specific Inhibitors of Vaccinia Orthopoxvirus: Venus Reporter Primary qHTS; Vaccinia virus Venus reporter expression, fluorescence; AID 720580, 2013; 0.46% of 330,000 active; Potency, µM (doses to about 36.5 µM), for the others: at the top dose activity change, negative = inhibition, hits mostly inhibitors; calls by dose curve; tested in A549 cells; also: potency is read from the fitted curve at half-maximal effect; nearly all actives have a fitted effect of over 30% in size
# MARV entry inh: qHTS for inhibitors of binding or entry into cells for Marburg Virus. Marburg virus pseudotyped entry inhibition, cell reporter. Potency, µM (top dose mostly 37.8 µM), for the others: at the top dose activity change, negative = inhibition, actives largely listed as inhibitors. 1.8% of 300,000 active; calls by dose curve; tested in HEK293 cells; also: potency is read from the fitted curve at half-maximal effect
# LASV entry inh: qHTS for Inhibitors of binding or entry into cells for Lassa Virus | Lassa virus pseudotype entry inhibition, cell reporter | AID 540256, 2011 | 1.2% of 300,000 active | Potency, µM (series often up to 37.9 µM), for the others: top-dose activity change, negative = inhibition, most hits filed as inhibitors; calls by dose curve; tested in HEK293 cells; also: potency is read from the fitted curve at half-maximal effect; nearly all actives have a fitted effect of over 50% in size
# VACV mCherry inh: qHTS for Stage-Specific Inhibitors of Vaccinia Orthopoxvirus: mCherry Reporter Primary qHTS | Vaccinia virus mCherry reporter infection, fluorescence | 0.63% of 310,000 active | AID 720579, 2013 | Potency, µM (doses to about 36.5 µM), inactives show top-dose activity change, negative = inhibition, hits mostly inhibitors; calls by dose curve; tested in A549 cells; also: potency is read from the fitted curve at half-maximal effect; nearly all actives have a fitted effect of over 35% in size
# * = called active by the depositor; i = inactive; ? = inconclusive; / = no result shown; [ ] = remark or other dose. Hits are enriched below; roughly 7.8% of the tested compounds scored in any of these assays. % is scaled to controls: 0 for no effect and ±100 for the full control effect.
SMILES,HCV inhibitor,HCMV antiviral,Vaccinia Venus,MARV entry inh,LASV entry inh,VACV mCherry inh
O=C(N/N=C/c1cccs1)C1COc2ccccc2O1 (stereo not given),-1%,-10,-28%,-19%,?,-16%
CCCCC[C@H]1CCCCC[C@@H](O)C[C@@H](O)[C@@H](O)/C=C/C(=O)O1,/,-13,-10%,/,/,-14%
Cc1ccc(C2C3=C(NCCN=C3c3ccccc3)C(=O)N2c2ccccc2)cc1 (stereo not given),?,-24,-23%,10µM*,?,-8%
NNc1nc2sc3c(c2c(=O)n1Cc1ccccc1)CCC3,?,3,-16%[7.34 µM],7%[46.1 µM],31%,-1%[7.34 µM]
COCCCNC(=O)c1ccc(-c2nc(CS(=O)(=O)c3ccc(C)cc3)c(C)o2)cc1,/,8,-11%,/,-16%[46.1 µM],-8%
COc1cccc(CN2CCN(S(=O)(=O)c3ccc(NC(C)=O)cc3)CC2)c1OC,?,16,-7%,-12%[46.1 µM],/,-20%
CN(C)C(=O)CSc1nnc(-c2cc(-c3cccs3)nc3ccccc23)o1,?,-1,5µM*,?,-25%,/
COc1ccc(OCc2cccc(C(=O)NN)c2)cc1,10%,105,-5%,4.1µM*,?,i
Cc1c(C(=O)Nc2ccncc2)sc2nc(-c3ccccc3)cn12,3.5µM*,-36,?,/,/,-4%
CC(=O)c1c(C)[nH]c(C(=O)OCc2cccc(Cl)c2)c1C,11µM*,41,-26%,?,?,?
S=c1[nH]nc(COc2ccccc2)n1/N=C/C=C/c1ccco1,6%,21,-7%[7.34 µM],-16%[46.1 µM],0.79µM*,-2%[7.34 µM]
COc1ccc(CCNC(=O)c2ccc3nc(Cc4ccccc4)oc3c2)cc1OC,/,-17,-3%,/,?,-13%
CC(=O)NCc1cc(-c2nn(C)c(=O)c3ccccc23)ccc1C,5%,133,-7%,10%,-3%,-9%
Cc1ccc(Cn2nc(C)c(C(=O)NCC(c3cccs3)N3CCOCC3)c2Cl)cc1 (stereo not given),4%,?,-14%,-13%,13µM*,i
COc1cccc(-c2nnc3n2N=C(c2cc(OC)ccc2OC)CS3)c1,10µM*,-62*,/,?,?,/
CCN(CC)CCCNc1oc(-c2cccc(Cl)c2)nc1C#N,?,8,/,16µM*,-2%,/
COc1ccc(CN2Cc3ccccc3OC(c3ccccc3OC)C2)c(O)c1 (stereo not given),/,/,-11%,/,/,-21%
Cn1c(SCc2ccc(F)cc2)nnc1-c1cnccn1,14%,-33,/,/,/,/
O=[N+]([O-])NC1=NCN(Cc2ccco2)CN1Cc1ccco1,?,?,-9%,0.28µM*,9%,-8%
CSc1nc(N)nc(SCC(=O)OC(C)C)c1C#N,-4%,-108*,/,13%,-3%,/
O=C(O)Cc1nn(Cc2ccc(Cl)cc2)c(=O)c2ccccc12,12%,-69*,4%,?,-10%,-4%
COc1ccc2c(C)c(CCC(=O)NCCc3ccc(OC)c(OC)c3)c(=O)oc2c1,/,6,-5%,-9%[46.1 µM],-2%[46.1 µM],-4%
CCc1cc2c(N3CCCCC3)ncnc2s1,11µM*,-26,-22%,-18%,2%,/
COc1cc(NC(=O)c2ccccc2Cl)c2ncccc2c1,10µM*,29,/,/,/,/
CC1(C(=O)NS(=O)(=O)Cc2ccccc2)CCN1C(=O)Cc1ccccc1Cl (stereo not given),/,-62*,-4%,/,/,11%
Cc1ccc(-c2nc3cc(C)ccc3o2)cc1,1%,44,-2%,?,14µM*,-11%
CC(C)OCCCNc1ncnc2c1[nH]c1ccccc12,2.5µM*,-75*,/,?,?,/
CN(C)/N=C/c1ccc(P(c2ccc(/C=N/N(C)C)o2)c2ccc(/C=N/N(C)C)o2)o1,?,-62*,-6%,?,?,-24%
Cc1cc(Cl)ccc1NS(=O)(=O)c1c(C(=O)N2CCCCCC2)c(C)n(C)c1C,/,-5,-16%,/,-24%[46.1 µM],-17%
COc1ccc(/C=N/NC(=O)c2ccccc2O)cc1Cn1cc([N+](=O)[O-])cn1,1%,-11,0%,/,/,i

# Source: PubChem (National Center for Advancing Translational Sciences (NCATS))
